Screening data: PubChem, several laboratories
GRIN3A LBD mod – modulates the human NR3A ligand-binding domain; Tm shift relative to glycine control, % at 25 µM; hit rate 2.5% among 340,000; AID 1259313; NR3A LBD differential scanning fluorimetry, Tm shift; 0% = protein alone, 100% = glycine-bound protein;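 active = melting temperature shift of at least 10% of the positive control shift, at one fixed dose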
Myeloid diff 2 – compounds promoting myeloid differentiation. AID 624256. calls only at 10 µM. ER-HoxA9 myeloid progenitors, lysozyme-GFP differentiation, flow cytometry. hit rate 1% among 360,000;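 active = normalized GFP-positive differentiation at or above the plate's own cutoff, the solvent-only control mean plus 3 SD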;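 note: cells exposed to compound for four days before flow analysis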
rCAG RNA binder – r(CAG) repeat RNA binding; TO-PRO-1 dye displacement fluorescence; inhibition, % at 3 µM; hit rate 1.3% among 370,000;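 active = inhibition above the plate cutoff, the mean of all test compounds on that plate plus 3 SD, cut at about 35% in these data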;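 note: 0% = DMSO alone and 100% = 100 µM mitoxantrone as full dye displacement; higher means more dye released from RNA so lower well fluorescence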
MPTP inh – inhibitors of mitochondrial permeability transition pore; isolated mouse mitochondria, Ca2+ swelling absorbance, 30 min; inhibition, % at 10 µM; hit rate 1.4% among 360,000;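 active = inhibition of 50% or more, scaled per plate between neutral and stimulator controls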;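 note: 0% = DMSO wells given calcium and 100% = 1 mM EGTA wells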
FAS TE block – inhibitors of human fatty acid synthase thioesterase domain; hit rate 0.67% among 360,000; recombinant FAS-TE, OMFH fluorogenic substrate, fluorescence endpoint; P49327; inhibition, % at 15 µM;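 active = compounds whose normalised, plate-corrected inhibition of enzyme fluorescence in the single-dose primary screen is 50% or more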;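 note: 0% = DMSO with enzyme and 100% = substrate without enzyme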
Target sequence (P49327 whole entry, looked up, the tested form may be a part): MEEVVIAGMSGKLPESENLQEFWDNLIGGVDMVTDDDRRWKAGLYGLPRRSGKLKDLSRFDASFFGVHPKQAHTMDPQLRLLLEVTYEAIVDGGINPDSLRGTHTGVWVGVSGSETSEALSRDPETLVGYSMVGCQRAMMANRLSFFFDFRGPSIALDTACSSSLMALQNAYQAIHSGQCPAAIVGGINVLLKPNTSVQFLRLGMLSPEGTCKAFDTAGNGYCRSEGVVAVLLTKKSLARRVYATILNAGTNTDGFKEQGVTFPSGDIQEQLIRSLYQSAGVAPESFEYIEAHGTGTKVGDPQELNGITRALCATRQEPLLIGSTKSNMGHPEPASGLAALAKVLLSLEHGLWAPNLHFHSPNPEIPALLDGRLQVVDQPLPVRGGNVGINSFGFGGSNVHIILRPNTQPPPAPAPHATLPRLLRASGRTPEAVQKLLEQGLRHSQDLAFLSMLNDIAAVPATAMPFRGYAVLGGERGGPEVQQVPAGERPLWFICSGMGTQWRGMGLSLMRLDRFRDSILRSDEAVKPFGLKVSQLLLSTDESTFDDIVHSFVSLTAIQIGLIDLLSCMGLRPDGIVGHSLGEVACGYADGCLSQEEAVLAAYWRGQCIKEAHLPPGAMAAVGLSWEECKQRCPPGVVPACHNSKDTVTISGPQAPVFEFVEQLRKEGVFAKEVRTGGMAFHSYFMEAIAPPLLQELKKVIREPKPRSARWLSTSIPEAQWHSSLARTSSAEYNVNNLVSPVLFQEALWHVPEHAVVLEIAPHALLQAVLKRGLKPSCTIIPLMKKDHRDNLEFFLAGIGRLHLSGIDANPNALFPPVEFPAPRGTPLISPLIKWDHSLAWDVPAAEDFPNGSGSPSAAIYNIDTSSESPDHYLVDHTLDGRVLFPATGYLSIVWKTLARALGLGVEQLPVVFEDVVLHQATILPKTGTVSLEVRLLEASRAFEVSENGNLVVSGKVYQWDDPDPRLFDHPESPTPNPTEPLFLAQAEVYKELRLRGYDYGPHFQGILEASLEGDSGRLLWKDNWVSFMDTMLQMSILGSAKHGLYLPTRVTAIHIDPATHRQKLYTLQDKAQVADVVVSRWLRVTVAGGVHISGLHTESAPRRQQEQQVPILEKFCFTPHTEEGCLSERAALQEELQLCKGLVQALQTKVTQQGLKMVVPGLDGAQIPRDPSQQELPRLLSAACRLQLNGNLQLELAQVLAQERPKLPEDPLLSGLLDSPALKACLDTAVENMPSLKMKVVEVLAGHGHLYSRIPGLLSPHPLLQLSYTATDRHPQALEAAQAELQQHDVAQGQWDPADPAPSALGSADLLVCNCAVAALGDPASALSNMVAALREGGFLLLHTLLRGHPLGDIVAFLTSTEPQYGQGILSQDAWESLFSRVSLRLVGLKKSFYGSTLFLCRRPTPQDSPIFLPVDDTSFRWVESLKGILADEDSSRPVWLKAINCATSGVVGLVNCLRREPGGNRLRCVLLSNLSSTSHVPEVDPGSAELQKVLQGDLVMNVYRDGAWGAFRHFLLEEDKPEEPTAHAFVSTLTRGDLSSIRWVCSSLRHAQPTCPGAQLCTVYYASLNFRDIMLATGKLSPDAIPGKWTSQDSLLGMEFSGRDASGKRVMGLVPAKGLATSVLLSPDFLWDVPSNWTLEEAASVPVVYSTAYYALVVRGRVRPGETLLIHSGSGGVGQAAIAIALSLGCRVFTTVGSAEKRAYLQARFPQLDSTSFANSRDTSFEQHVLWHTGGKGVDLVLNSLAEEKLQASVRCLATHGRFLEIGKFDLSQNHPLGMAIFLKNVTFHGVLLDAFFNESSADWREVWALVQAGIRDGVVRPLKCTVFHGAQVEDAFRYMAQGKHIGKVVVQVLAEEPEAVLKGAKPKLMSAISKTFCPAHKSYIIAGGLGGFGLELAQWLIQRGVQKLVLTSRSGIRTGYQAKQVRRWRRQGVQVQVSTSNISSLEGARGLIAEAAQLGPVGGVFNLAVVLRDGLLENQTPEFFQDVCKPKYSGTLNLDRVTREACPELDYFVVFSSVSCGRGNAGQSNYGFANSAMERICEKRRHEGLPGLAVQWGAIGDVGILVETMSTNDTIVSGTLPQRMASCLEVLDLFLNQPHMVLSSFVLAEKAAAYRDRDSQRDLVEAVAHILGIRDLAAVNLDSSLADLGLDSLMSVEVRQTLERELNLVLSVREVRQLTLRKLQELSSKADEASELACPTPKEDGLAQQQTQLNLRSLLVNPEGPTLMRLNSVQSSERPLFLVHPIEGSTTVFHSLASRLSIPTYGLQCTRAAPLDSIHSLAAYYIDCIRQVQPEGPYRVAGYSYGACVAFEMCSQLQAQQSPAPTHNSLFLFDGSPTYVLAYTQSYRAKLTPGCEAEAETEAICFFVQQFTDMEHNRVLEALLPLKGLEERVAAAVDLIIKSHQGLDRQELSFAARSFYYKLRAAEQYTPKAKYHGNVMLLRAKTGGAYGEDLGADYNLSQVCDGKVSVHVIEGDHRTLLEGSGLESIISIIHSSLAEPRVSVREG
rCAG bind conf – r(CAG) RNA repeat binding, confirmation | shares compounds with rCAG RNA binder | TO-PRO-1 dye displacement fluorescence | inhibition, % at 3 µM | hit rate 70% among 4,300 | AID 652065;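 active = inhibition above a per-plate cutoff, the mean inhibition of sample wells plus 3 SD, cut at about 35% in these data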;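 note: loss of TO-PRO-1 fluorescence as compound displaces dye from 1x1 AA loop RNA; 0% = DMSO only wells and 100% = 100 µM mitoxantrone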
DNA CAG counter – counter-screen for rCAG RNA binders: DNA CAG dye complex inhibitors; shares compounds with rCAG RNA binder; d(CAG) DNA oligo TO-PRO-1 dye displacement, fluorescence; inhibition, % at 3 µM; hit rate 94% among 4,300;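 active = inhibition above its plate's cutoff, the mean test-well inhibition plus 3 SD, cut at about 4.8% in these data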;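 note: 0% = DNA dye mix with DMSO and 100% = 100 µM mitoxantrone; hits displace the dye from DNA and so lower well fluorescence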
DNA CAG DR – DNA CAG dye complex inhibition, dose response counter-screen; shares compounds with rCAG RNA binder; DNA CAG/GTC duplex TO-PRO-1 dye displacement fluorescence; IC50, µM; hit rate 20% among 250; AID 686960; in the data active = IC50 below about 10 µM
* marks the source's active call; other numbers are inactive results. Rows were chosen to be rich in hits. Some 5.7% of all compounds tested hit in one or more screens of this group.

For O=C(Nc1ccc(-c2csc(Nc3ccc(Cl)cc3)n2)cc1)c1cccc(C(F)(F)F)c1 the results were GRIN3A LBD mod 34.1*, rCAG RNA binder 44.1*, rCAG bind conf 13.8 and DNA CAG counter 11.1*.
For CN1CCN(/N=C/c2ccc(N(C)c3ccccc3)cc2)CC1 the results were GRIN3A LBD mod -0.5, Myeloid diff 2 inactive, rCAG RNA binder -4.2, MPTP inh 0.2 and FAS TE block -3.3.
Screening COC(=O)c1ccc(C)c(NC(=O)CSc2sc3c(O)cc(=O)[nH]c3c2C#N)c1 returned GRIN3A LBD mod -7.1, Myeloid diff 2 inactive, rCAG RNA binder 60.7*, MPTP inh -2.1, FAS TE block 0.2, rCAG bind conf 44.7* and DNA CAG counter 19.7*.
`COc1cc(/C=C2\CC/C(=C\c3ccc(OCCO)c(OC)c3)C2=O)ccc1OCCO` gave GRIN3A LBD mod -5.5, Myeloid diff 2 inactive, rCAG RNA binder -2.5, MPTP inh 2.9 and FAS TE block -9.9.
For COc1cc(C2Nc3cccc4cccc(c34)N2)ccc1O the results were GRIN3A LBD mod 7.3, Myeloid diff 2 inactive, rCAG RNA binder 52.8*, MPTP inh 0.7, FAS TE block 10.6, rCAG bind conf 48.2* and DNA CAG counter 25.6*.
For COC(=O)Cc1c(C(=O)OC)nnn1-c1ccc(OC)cc1 the results were GRIN3A LBD mod -0.9, Myeloid diff 2 inactive, rCAG RNA binder -0.8, MPTP inh 2.2 and FAS TE block -0.9.
Screening CCn1c(=S)sc2c(=O)n(CC(=O)Nc3ccccc3)c(C)nc21 returned GRIN3A LBD mod -2.6, Myeloid diff 2 inactive, rCAG RNA binder 4.7, MPTP inh -0.8 and FAS TE block 43.2.
For CCCCC(NC(=O)Cc1c(C)c2cc3c(-c4ccccc4)coc3c(C)c2oc1=O)C(=O)O (configuration not stated) the results were GRIN3A LBD mod -48.8, Myeloid diff 2 inactive, rCAG RNA binder 36.9*, MPTP inh 1.2, FAS TE block 9.5, rCAG bind conf 65.1* and DNA CAG counter 24.0*.
O=C(COc1ccc2ccc(=O)oc2c1)NC1CCN(Cc2ccccc2)CC1 was read as GRIN3A LBD mod -0.2, Myeloid diff 2 inactive, rCAG RNA binder -3.4, MPTP inh -2.0 and FAS TE block -2.8.
Screening Nc1nonc1-c1nc2ccccc2n1CC(=O)N/N=C/c1ccc(-c2cccc(C(=O)O)c2)o1 returned GRIN3A LBD mod -17.5, Myeloid diff 2 inactive, rCAG RNA binder 61.5*, MPTP inh -2.0, FAS TE block 0.0, rCAG bind conf 46.4* and DNA CAG counter 14.2*.
For CC1(C(=O)NS(=O)(=O)c2cccc(C#N)c2)CCN1C(=O)c1ccccc1CCc1ccccc1 (configuration not stated) the results were Myeloid diff 2 inactive, rCAG RNA binder 45.8*, MPTP inh 0.4, FAS TE block -5.7, rCAG bind conf 38.9* and DNA CAG counter 9.5*.
For NS(=O)(=O)c1ccc(NC(=S)NC(=O)/C=C/c2ccco2)cc1 the results were GRIN3A LBD mod -4.6, Myeloid diff 2 inactive, rCAG RNA binder 39.6*, MPTP inh 4.2, FAS TE block -4.2, rCAG bind conf 23.5 and DNA CAG counter 10.8*.
For Cc1ccc([C@H]2C(C(=O)O)=C[C@@H](C(C)(C)C)N2S(=O)(=O)c2ccc(C)cc2)cc1 the results were GRIN3A LBD mod 1.0, Myeloid diff 2 inactive, rCAG RNA binder 41.6*, MPTP inh -0.4, FAS TE block -3.9, rCAG bind conf 34.1 and DNA CAG counter 11.9*.
Screening Cc1ccc(SCc2cc(=O)c3c(=O)n(-c4ccccc4)[nH]c3[nH]2)cc1 returned GRIN3A LBD mod -3.4, Myeloid diff 2 inactive, rCAG RNA binder 62.4*, MPTP inh -1.9, FAS TE block -2.4, rCAG bind conf 43.3* and DNA CAG counter 17.1*.
For O=C(O)CCn1cc(C2CC(c3ccccc3)=NN2c2ccccc2)c(-c2ccccc2)n1 (configuration not stated) the results were GRIN3A LBD mod 2.0, Myeloid diff 2 inactive, rCAG RNA binder 54.9*, MPTP inh 1.7, FAS TE block -2.4, rCAG bind conf 61.6* and DNA CAG counter 21.7*.
For O=C(COc1ccc2c(c1)oc(=O)c1ccccc12)N[C@@H](Cc1c[nH]c2ccccc12)C(=O)O the results were GRIN3A LBD mod -7.1, Myeloid diff 2 inactive, rCAG RNA binder 51.4*, MPTP inh -1.5, FAS TE block -0.3, rCAG bind conf 54.0* and DNA CAG counter 18.3*.
Screening COc1cc(/C=N/NC(=O)CCC(=O)NC2CCCCC2)ccc1C returned GRIN3A LBD mod 2.9, Myeloid diff 2 inactive, rCAG RNA binder -6.3, MPTP inh -0.3 and FAS TE block -3.9.
`CN1CC=C(c2ccc(C(F)(F)F)cc2)N(c2ccc(Br)cc2)C1=O` gave rCAG RNA binder 0.3.
`CC1(C(=O)NS(=O)(=O)c2ccc(Cl)cc2)CCN1C(=O)c1ccccc1CCc1ccccc1` (configuration not stated) gave Myeloid diff 2 inactive, rCAG RNA binder 44.7*, MPTP inh 2.9, FAS TE block -0.4, rCAG bind conf 58.5* and DNA CAG counter 19.6*.
For COc1ccc(OCC(=O)Nc2ccccc2C(=O)Nc2ccc(C(=O)O)cc2)cc1 the results were GRIN3A LBD mod -0.8, Myeloid diff 2 inactive, rCAG RNA binder 19.2, MPTP inh 1.3 and FAS TE block -4.0.
`Cc1ccsc1/C=N/NC(=O)c1cccc(S(=O)(=O)Nc2ccccc2Cl)c1` gave GRIN3A LBD mod 1.7, Myeloid diff 2 inactive, rCAG RNA binder 46.8*, MPTP inh -0.4, FAS TE block -2.3, rCAG bind conf 39.9* and DNA CAG counter 14.4*.
`CC(=Cc1ccccc1)C=C1SC(=S)N(CCCC(=O)Nc2ccc(C(=O)O)c(O)c2)C1=O` gave Myeloid diff 2 inactive, rCAG RNA binder 93.1*, MPTP inh 1.7, FAS TE block 32.1, rCAG bind conf 92.2* and DNA CAG counter 76.4*.
For CC1Cc2ccccc2N1C(=S)Nc1cccc(S(=O)(=O)N(C)C)c1 (configuration not stated) the results were GRIN3A LBD mod -1.4, Myeloid diff 2 inactive, rCAG RNA binder 4.3, MPTP inh 0.2 and FAS TE block 17.9.
